Among all 360,000 compounds or so, about 3,700 (1%) were called active. Roughly 2% stayed inconclusive and do not appear here.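 The calls were made as follows: active = normalized GFP-positive differentiation at or above the plate's own cutoff, the solvent-only control mean plus 3 SD; inconclusive = no clear call, values can overlap the other calls; inactive = the rest.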 For the sample, actives were picked, then their nearest neighbours and some compounds at random.

A short description of the test: induction of myeloid progenitor differentiation, primary screen, cell-based, flow cytometry, MLPCN library (AID 624256).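 As to GFP+ MAC1+ double positive: cells exposed to compound for four days before flow analysis.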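 As to normalized GFP-positive differentiation: cells exposed to compound for four days before flow analysis; 0% = DMSO wells and 100% = fulvestrant positive control at 5 µM.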 To be noted: ER-HoxA9 myeloid progenitors, lysozyme-GFP differentiation, at 10 µM; GFP+ MAC1+ double positive: measured here: differentiation confirmed by MAC1 staining, stronger effect = higher value; normalized GFP-positive differentiation: stronger effect = higher value. (In general: In flow cytometry, cells or beads pass a laser one at a time.)
On to `O=C(CN1CCN(c2ccc(Cl)cc2)CC1)c1ccccc1`, for which the GFP+ MAC1+ double positive is 0.3% and the compound was classed as inactive.
Consider `CC1Cc2ccccc2N1S(=O)(=O)c1cccc(C(=O)NCC(c2ccco2)N2CCCC2)c1` (configuration not stated), for which the GFP+ MAC1+ double positive was found to be 1.4% and the normalized GFP-positive differentiation is 21.5% (active).
On to `CC(=O)C1=C(C)NC(C)=C(C(C)=O)C1c1cn(-c2ccccc2)nc1-c1cccs1`, for which the GFP+ MAC1+ double positive was 0.7% and the call was inactive.
For `COC(=O)C1=CN(c2c(C)cc(C)cc2C)C(N)=C(C#N)C1c1cccc(F)c1` (configuration not stated), in that order: 1.5% and “inactive”.
The matching figures for `CC1(C(=O)NCc2ccccc2)CN(S(C)(=O)=O)CC(=O)N1CC(F)(F)F` (configuration not stated): 1.4% and “inactive”.
Consider `CSCCC(NS(=O)(=O)c1ccc(C)cc1)C(=O)N1CCCC1` (configuration not stated), for which the GFP+ MAC1+ double positive amounted to 1.3% and the outcome was inactive.
As to `CC1CCCCN1C(=O)Cn1c(=O)oc2cc(S(=O)(=O)N3CCCCC3)ccc21` (configuration not stated), the GFP+ MAC1+ double positive amounted to 6.7% and the normalized GFP-positive differentiation was 53.2% (active).
`O=C1C=CN2CCCC2CC1` (configuration not stated): the GFP+ MAC1+ double positive was 1.2% and the normalized GFP-positive differentiation is 7.96% (active).
For `CC1CCCN(C(=O)Cn2c(=O)oc3cc(S(=O)(=O)N4CCCCC4C)ccc32)C1` (configuration not stated), the GFP+ MAC1+ double positive was determined as 2.1% and the compound was classed as inactive.
Consider `Cc1ccc(Cl)c(OCC(=O)N2CCc3ccccc3C2)c1`, for which the GFP+ MAC1+ double positive stood at 0.3% and the compound was classed as inactive.
For `CC1(C)OC(=O)C2=C(C[C@@H](C3CCCCC3)O[C@@H]2c2ccc(Cl)cc2)O1`, in that order: 0.8% and “inactive”.
On to `Cc1ccc(Nc2nc(Cl)c(C=O)s2)cc1`, for which the GFP+ MAC1+ double positive came to 1.3% and the normalized GFP-positive differentiation is 146% (active).
In the case of `COC(=O)C[C@@H]1C=C[C@@H](NC(=O)c2ccc3c(c2)OCO3)[C@@H](CO)O1`, the GFP+ MAC1+ double positive turned out to be 3.1% and the compound was called inactive.
On to `Cc1cccc(C)c1NC(=O)COC(=O)c1ccccc1O`, for which the GFP+ MAC1+ double positive amounted to 0.5% and the compound was called inactive.
Consider `CCOC(=O)c1c(-c2ccccc2)oc2ccc(OCC(=O)NN)cc12`, for which the GFP+ MAC1+ double positive turned out to be 1.9% and the normalized GFP-positive differentiation is 26.6% (active).
Turning to `Cc1ccc(Nc2nc(N)nc(CSc3nnc(C)s3)n2)cc1`, the GFP+ MAC1+ double positive was found to be 0.4% and the call was inactive.
Regarding `CN1OC[C@@H]2CN(C(=O)C(C)(C)C)[C@H](c3ccc(-n4ccnc4)cc3)C[C@@H]21`, the GFP+ MAC1+ double positive was 0.2% and the compound was classed as inactive.
Take `COc1cccc(CNc2nc(NCc3cccs3)nc3ccsc23)c1`: the GFP+ MAC1+ double positive is 1.5% and the compound was called inactive.
For `CCOc1ccc(C(=O)Nc2cccc(-c3ccc4nncn4n3)c2)cc1`, in that order: 1.2% and “inactive”.
The matching figures for `Cc1[nH]c2ccccc2c1C(=O)COC(=O)c1c(-c2ccccc2)noc1C`: 0.6% and “inactive”.
As for `Cc1ccc(S(=O)(=O)NC(=O)COc2ccccc2C)cc1`, the GFP+ MAC1+ double positive was 0.4% and the compound was called inactive.
Take `CC(C)OC(=O)C(C#N)c1nc2ccccc2nc1N1CCN(Cc2ccccc2)CC1` (configuration not stated): the GFP+ MAC1+ double positive worked out at 0.7% and the normalized GFP-positive differentiation is 12.1% (active).
Consider `CCCN1C2=C(C(=O)CCC2)C(c2ccc(O)c(Br)c2)C2=C1CCCC2=O`, for which the GFP+ MAC1+ double positive was 3.4% and the normalized GFP-positive differentiation was 78.6% (active).
Regarding `O=C1Nc2ccccc2-n2nnnc2C1N1CCN(c2cccc(C(F)(F)F)n2)CC1` (configuration not stated), the GFP+ MAC1+ double positive amounted to 1.4% and the outcome was inactive.
For `CCOC(=O)N1CCN(C(=O)C[C@@H]2C[C@@]3(C(=O)OC)CCCCC=C3N(CCC3=CCCCC3)C2=O)CC1`, in that order: 1.2% and “inactive”.
With `CC1Cc2ccccc2N1S(=O)(=O)c1cccc(C(=O)OCC(=O)N2CCOCC2)c1` (configuration not stated), the GFP+ MAC1+ double positive was 1% and the compound was called inactive.
`COc1cccc(CN(C)C(=O)CC[C@H]2O[C@@H](n3cnc4c(NC(=O)c5ccccc5)ncnc43)[C@H](O)[C@@H]2O)c1`: the GFP+ MAC1+ double positive was found to be 0.5% and the compound was called inactive.
For `COCCn1c(=S)[nH]c2cc(C(=O)NCCc3ccc(OC)c(OC)c3)ccc2c1=O`, in that order: 2.7% and “inactive”.
The matching figures for `COC(=O)[C@]12CCCCC=C1N(CCC1=CCCCC1)C(=O)[C@H](CC(=O)NCC1CCCCC1)C2`: 1.7% and “inactive”.
Regarding `CCCCc1c(-c2ccc(Br)cc2)ncn1CCc1ccccc1OC`, the GFP+ MAC1+ double positive worked out at 2.9% and the outcome was inactive.
Turning to `COc1ccccc1CNC(=O)c1cc(=O)c2ccccc2o1`, the GFP+ MAC1+ double positive was found to be 1% and the result was inactive.
On to `O=C(c1ccc(Oc2ccc(Cl)cc2)c([N+](=O)[O-])c1)N1CCCC1`, for which the GFP+ MAC1+ double positive was found to be 0.9% and the result was inactive.
For `O=C(Cc1nc2ccccc2[nH]c1=O)c1ccc(Cl)cc1`, the GFP+ MAC1+ double positive turned out to be 72.3% and the normalized GFP-positive differentiation was 347% (active).
For `Nc1[nH]c(C(=O)c2ccccc2)c(-c2ccncc2)c1C(=O)NCc1cccc2ccccc12`, the GFP+ MAC1+ double positive worked out at 1.6% and the outcome was inactive.
The matching figures for `N#C/C(=C\c1ccc(N2CCOCC2)o1)C(=O)N1CCOCC1`: 0.4% and “inactive”.
Consider `COC(=O)[C@]12CCCCC=C1N(Cc1ccc(Cl)cc1Cl)C(=O)[C@H](CC(=O)NCc1cccc3ccccc13)C2`, for which the GFP+ MAC1+ double positive was 1.1% and the outcome was inactive.
As for `COC(=O)c1ccc2nc(C3CCCCC3)c(Cc3cccc(F)c3)n2c1`, the GFP+ MAC1+ double positive was determined as 0.7% and the compound was called inactive.
The matching figures for `CNC(=S)N/N=C/c1ccc(OCc2ccccc2)c(Br)c1`: 0.2% and “inactive”.
Take `COC(=O)c1sc(N2CCN(Cc3ccccc3)CC2)nc1N`: the GFP+ MAC1+ double positive was 0.5% and the call was inactive.
The matching figures for `Cc1ccc(C(=O)Nc2c(-c3ccccc3)[nH][nH]c2=O)cc1`: 0.3% and “inactive”.
For `Cc1cc(O)ccc1-c1cc(C(=O)NCc2cc(C(F)(F)F)cc(C(F)(F)F)c2)[nH]n1`, the GFP+ MAC1+ double positive amounted to 0.4% and the compound was classed as inactive.

Values taken from PubChem BioAssay AID624256 (NMMLSC, 2012).
